One may read the inhibition as the drop in the measured response relative to a control, in per cent.

For 93 molecules, inhibition results are on record in PubChem BioAssay AID1578 (Sanford-Burnham Center for Chemical Genomics, 2009).

About 3,000 (1%) of roughly 290,000 compounds were called active. Cut-off read from the data, not from the text of the source: active = inhibition mostly above about 36% (no sharp cut-off); inactive = mostly below about 34%. The list comes from a sample in which actives are over-represented; it also holds similar structures and randomly drawn compounds.

The nature of the experiment: inhibition of NOD1-driven NF-kB reporter – cell-based, luminescence, uHTS, primary screen (AID 1578).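 Note: HEK-293T reporter cells stimulated with the NOD1 agonist gamma-tri-DAP.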 Conditions: NOD1-driven NF-kB luciferase reporter cells, at 4 µM, hits give high values. Background: Reporter assays use an easily measured gene product as a stand-in for the process of interest.
As for `O=C(CSc1nnc(-c2ccco2)o1)NC(=O)Cc1ccccc1`, the inhibition is -4.5% (inactive).
For `CNC(=O)C(=O)NCC1OCCN1S(=O)(=O)c1ccc(C)cc1` (stereo not drawn), the inhibition was -22.7% (inactive).
Turning to `CCCc1n[nH]c2c1C(=O)C(C(=O)OC)C(C)(C)C2` (stereo not drawn), the inhibition was 11.5% (inactive).
On to `C=CCN(c1ccccc1)S(=O)(=O)c1ccc(Cl)c(C(=O)OCC(=O)N(C)C2CCS(=O)(=O)C2)c1` (stereo not drawn), for which the inhibition was -31.4% (inactive).
On to `Cc1ccc(C(=O)/C=C/c2ccccc2)o1`, for which the inhibition was -0.9% (inactive).
In the case of `CCOC(=O)Cn1c(C)c(Br)c(COC)c(C#N)c1=O`, the inhibition was -13.2% (inactive).
`C=CCNC(=S)NC(=O)c1ccc(C)c(Br)c1`: the inhibition was -4.3% (inactive).
As to `COc1ccc(C(=O)NC2CC(C)(C)Cc3c2cnn3-c2ccccc2)cc1OC` (stereo not drawn), the inhibition was 0.2% (inactive).
`CCCc1cc(-c2[nH]ncc2-c2ccc3c(c2)OCCCO3)c(O)cc1O`: the inhibition is 17.6% (inactive).
In the case of `Oc1c(N=Nc2ccccn2)ccc2ccccc12`, the inhibition was 96.4% (active).
`O=C(CS(=O)(=O)c1ccccc1)NCc1ccc(Cl)cc1`: the inhibition is -44.4% (inactive).
Take `COc1ccc(-c2nc(C#N)c(N3CCN(c4cccc(Cl)c4)CC3)o2)cc1OC`: the inhibition was 5.2% (inactive).
Consider `Cc1ccc(S(=O)(=O)c2nc(S(C)(=O)=O)sc2N2CCCCC2C)cc1` (stereo not drawn), for which the inhibition is 55.1% (active).
On to `O=C1C=C(NC2=CC3OC(c4ccccc4)OCC3OC2=O)CCC1` (stereo not drawn), for which the inhibition is -24.3% (inactive).
The result for `COc1ccc(C(C)(C)C)cc1NC(=O)CCNC(=O)c1ccco1` reads -35.1% (inactive).
The same measure for `O=C(CN1C(=O)S/C(=C\c2cccs2)C1=O)Nc1ccc(O)cc1C(=O)O`: 38.9% (inactive); for `OC(CNCCc1ccc(Cl)cc1)COc1cc(Cl)ccc1Cl` (stereo not drawn): -10.1% (inactive).
As for `O=S(=O)(NC1CCCC1)c1cccc(-c2nnc(-c3ccccc3)o2)c1`, the inhibition was -5.3% (inactive).
Consider `Cn1cc2ccc([N+](=O)[O-])cc2n1`, for which the inhibition was -6.5% (inactive).
Consider `Cc1ccc(O)c(Nc2c3ccccc3nc3ccccc23)c1`, for which the inhibition was 12.5% (inactive).
With `COc1cc(COc2ccc3c(C)c(CCC(=O)O)c(=O)oc3c2)cc(OC)c1OC`, the inhibition is -4.2% (inactive).
With `CCN(CC)c1ccc(N2C(=O)/C(=C\c3cccs3)SC2=S)cc1`, the inhibition was -102% (inactive).
The same measure for `CCn1c(CNC(=O)Cc2ccc(OC)cc2)nnc1SCC(=O)Nc1nccs1`: -10.4% (inactive).
Take `O=C(O)c1ccc(C(=O)C(=O)c2ccccc2)cc1`: the inhibition is -2.3% (inactive).
`Cc1[nH]c2ccccc2c1C(=O)CSC(=S)N1CCOCC1`: the inhibition was 3.9% (inactive).
As to `COc1ccc(OCC(=O)N/N=c2\oc3c(OC)cccc3cc2C(N)=O)cc1`, the inhibition was -30.3% (inactive).
Turning to `Nc1ccc(C(=O)n2c3ccccc3c3ccccc32)cc1`, the inhibition is 75.2% (active).
The result for `C=CCC1(CC=C)CCCN1C(=O)c1cc(COc2ccc(F)c(F)c2)on1` reads -18.8% (inactive).
On to `COc1ccc(C(=O)Nn2c(SCC(=O)NC3CCCC3)nc3ccccc3c2=O)cc1`, for which the inhibition was 12.9% (inactive).
The result for `Nc1nc(Cl)cc(N2CCC(c3cc(-c4ccc(Cl)cc4Cl)n[nH]3)CC2)n1` reads 34.5% (inactive); that for `CC1(C)OC(=O)CC1C(=O)NCc1ccccc1` (stereo not drawn), -18.4% (inactive); that for `COc1cccc(/C=N/Nc2nc(N3CCCC3)nc(N3CCCC3)n2)c1O`, 29.2% (inactive).
As for `Cc1cc(=O)oc2c(C)c(OCC(=O)NCCCn3ccnc3)ccc12`, the inhibition is 1.8% (inactive).
Consider `Cc1ccc2c(c1)Oc1ccc([N+](=O)[O-])cc1C(=O)N2`, for which the inhibition was -16.6% (inactive).
Take `O=C(O)c1ccc(S(=O)(=O)N2CCC(Cc3ccccc3)CC2)cc1`: the inhibition is 2.5% (inactive).
For `O=C1NC(=S)S/C1=C\c1ccc(SCc2ccccc2)o1`, the inhibition is 91.8% (active).
Turning to `CN1/C(=C\C(=O)C[n+]2cccc(Br)c2)C(C)(C)c2ccccc21`, the inhibition is 30.4% (inactive).
With `CCc1ccc(C2=NNC(=Nc3cccc(S(=O)(=O)N(C)C)c3)SC2)cc1`, the inhibition is 72.3% (active).
As for `CCOC(=O)c1cc2c(ccn2C)n1CC(=O)N1C(C)CCCC1C` (stereo not drawn), the inhibition was 5.8% (inactive).
Consider `COc1ccc(C(=O)Nc2c(N)nc(SCC(=O)N3CCCCCC3)[nH]c2=O)cc1OC`, for which the inhibition is -4.3% (inactive).
Take `COCCCn1c(SCCc2ccccc2)nc2cc(OC)c(OC)cc2c1=N`: the inhibition is 49.8% (active).
On to `O=C(Cn1cnc(S(=O)(=O)N2CCCCC2)c1)NCc1ccco1`, for which the inhibition was -11.7% (inactive).
Consider `c1coc(C2=NCCc3ccccc32)c1`, for which the inhibition was -18% (inactive).
For `CC(=O)C1=C(C)NC(C)=C(C(C)=O)C1c1ccccc1`, the inhibition is -20.8% (inactive).
As for `CCN(Cc1ccccc1)S(=O)(=O)c1ccc(OC)cc1`, the inhibition is 14.2% (inactive).
Take `O=C(c1ccncc1)N1CCc2ccccc2C1`: the inhibition is -32.9% (inactive).
The same measure for `CC(C)n1cc(CN2CCC(n3nccc3NC(=O)CCCc3ccccc3)CC2)cn1`: -24.8% (inactive).
For the molecule `CCN(CC)C(=O)C[n+]1cccc(/C=N/O)c1`, the inhibition is -12.8% (inactive).
In the case of `O=C(Oc1ccc2c(-c3ccccc3)cc(=O)oc2c1)C1CCCCC1`, the inhibition is 13.8% (inactive).
Take `Cc1nnc(NC(=O)CCS(=O)(=O)Cc2ccccc2)s1`: the inhibition was -5.2% (inactive).
Turning to `Cc1cccc2c(=O)cc(C(F)(F)F)[nH]c12`, the inhibition was 1.3% (inactive).
`CC(C(=O)Nc1c2c(cc3c1CCC3)CCC2)N1CCCC1` (stereo not drawn): the inhibition is 63.4% (active).
As for `CCN(CC)Cc1c(C(=O)N/N=C/c2ccc(OCc3ccccc3C)cc2)nnn1-c1nonc1N`, the inhibition was -6.7% (inactive).
Regarding `O=S(=O)(/N=C(/Nc1cc(N2CCOCC2)ncn1)c1ccccc1)c1ccccc1`, the inhibition is 0.2% (inactive).
The same measure for `CC1(C)CN=C(N(C(=O)Nc2ccccc2)c2ccccc2F)S1`: -4.1% (inactive).
For the molecule `CCOc1cccc(NC(=O)C2CC(=O)N(C)C(=Nc3ccccc3)S2)c1` (stereo not drawn), the inhibition is 5.5% (inactive).
Regarding `CCC(=O)N1c2ccc(S(=O)(=O)N3CCN(C)CC3)cc2CC1C` (stereo not drawn), the inhibition is -8.9% (inactive).
With `COc1ccccc1OC(=O)Cc1cccc2ccccc12`, the inhibition is 63.8% (inactive).
With `COc1cccc(C(=O)Nc2ccc3c(c2)CCCN3C(=O)c2cccs2)c1OC`, the inhibition is 56.1% (active).
For `O=C(NC(=S)Nc1cccc2cccnc12)c1ccccc1`, the inhibition is -2.9% (inactive).
In the case of `Cc1cc(Oc2ccc(N)cn2)ccc1Cl`, the inhibition is 4.5% (inactive).
The same measure for `CCN(CC)c1ccc(/C=C(\C#N)c2ccccn2)cc1`: -55.6% (inactive).
With `CCOc1cc(Br)c(Br)c(C=Nc2ccc(NC(C)=O)cc2)c1O`, the inhibition is 78% (active).
As to `O=C(Nc1cccc([N+](=O)[O-])c1)c1cc2ccccc2cc1O`, the inhibition was 17.3% (inactive).
`O=C(CCCc1ccccc1)c1ccc2c(c1)OCCO2`: the inhibition is 54.9% (active).
Turning to `CN(c1ncnc(N)c1[N+](=O)[O-])C1CCCCC1`, the inhibition was 80.2% (active).
Consider `CC(=O)c1cc2c(cc1NC(=O)CCC1CCCC1)OCO2`, for which the inhibition was 71.2% (active).
In the case of `C/C(=N\Nc1ncc(Cl)cc1Cl)c1ccccn1`, the inhibition is 103% (active).
The same measure for `Cc1nc(SCc2ccc(O)c([N+](=O)[O-])c2)c([N+](=O)[O-])[nH]1`: -13.5% (inactive); for `Cc1ccc2nc(SCc3ccccc3)c(C=O)c(=O)n2c1`: -41.8% (inactive); for `O=C(CSc1ncnc2scc(-c3ccccc3)c12)Nc1ccc(C(=O)O)cc1`: 24.9% (inactive).
In the case of `CCSc1nsc(NC(=O)Nc2cccc(OC)c2)n1`, the inhibition was 52.2% (inactive).
Take `COc1ccc(/C=C/C(=O)O/N=C(\N)c2cccnc2)cc1OC`: the inhibition is -10% (inactive).
For the molecule `Cc1ccc(NC(=O)CCOc2ccccc2)cc1`, the inhibition was -12.7% (inactive).
On to `CCCCOCCCNC(=O)C1c2ccccc2Oc2ccccc21`, for which the inhibition is -0.9% (inactive).
Take `O=C(COC(=O)c1ccco1)Nc1ccccc1[N+](=O)[O-]`: the inhibition is -4.7% (inactive).
Regarding `O=Cc1c(C(=O)O)n(CC(=O)O)c2ccccc12`, the inhibition was -37% (inactive).
The same measure for `Cn1c(CNC(=O)CCNC(=O)c2cccc(F)c2)cc(=O)n(C)c1=O`: -2.9% (inactive); for `CS(=O)(=O)Nc1ccc(C(=O)NCCC2=CCCCC2)cc1`: -9.5% (inactive); for `COc1ccccc1-n1cnc2sc(-c3ccccc3)cc2c1=O`: 30.1% (inactive).
The same measure for `O=C(CCNC(=O)N1CCn2c1nc1ccccc12)NCc1ccc(Cl)cc1`: -26.9% (inactive); for `CC1CCCCC1NC(=O)CCCn1c(=S)[nH]c2ccsc2c1=O` (stereo not drawn): -13.7% (inactive); for `CCn1c(=O)cc(OCC(=O)NCc2cccs2)c2ccccc21`: -18.7% (inactive).
On to `CC(=O)c1cccc(NC(=S)Nc2ccn(Cc3cccc4ccccc34)n2)c1`, for which the inhibition is -5.1% (inactive).
For the molecule `CN(C)c1ccc(/C=C2/SC(=O)N(CCN=C3NS(=O)(=O)c4ccccc43)C2=O)cc1`, the inhibition is -8.3% (inactive).
Regarding `O=C(Nc1nc(-c2ccc3c(c2)OCO3)cs1)C1CC1`, the inhibition was -36.4% (inactive).
As for `O=C(O)c1ccc2nc(-c3ccccc3)sc2c1`, the inhibition is 26.5% (inactive).
As for `Cc1ccc(S(=O)(=O)N(CC(=O)Nc2cccnc2)c2cccc([N+](=O)[O-])c2)cc1`, the inhibition is -14.2% (inactive).
Turning to `O=C(/C=C/c1ccc([N+](=O)[O-])cc1)Nc1cccnc1`, the inhibition is -4.6% (inactive).
Turning to `COc1ccc(CNC(=O)c2ccc3ccccc3n2)cc1`, the inhibition was -33.9% (inactive).
As to `COc1ccc(C2(C)NC(=O)N(CC3CCCCC3)C2=O)cc1` (stereo not drawn), the inhibition is 1.3% (inactive).
`Cc1ccc(S(=O)(=O)Oc2ccc(/C=C(/NC(=O)c3ccccc3)C(=O)NCCCC(=O)O)cc2)cc1`: the inhibition was -18.3% (inactive).
Regarding `NC(=O)/C(=C\c1ccccc1)NC(=O)/C=C/c1ccccc1`, the inhibition is -19% (inactive).
